Only some compounds are listed: those with a hit (about 2.4% of all), similar ones and a draw of the others.
BRCT PPI red – qHTS Assay for Inhibitors of BRCT-Phosphoprotein Interaction (Red Fluorophore) | Breast cancer type 1 susceptibility protein (Homo sapiens), P38398 | BRCT-phosphopeptide binding, red fluorescence polarization | Potency, µM (series often up to 76.9 µM), hits mostly inhibitors | hit rate 0.03% among 75,000 | AID 892, 2007
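Fluorescence polarization: 100 nM His-tagged BRCA1 BRCT with 100 nM TAMRA-labelled phospho-BACH1 decapeptide, phosphate buffer pH 7.3 with 150 mM NaCl, DTT, 0.01% Tween 20; 12 min RT. Binding inhibition seen as FP decrease.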
YjeE inh – qHTS Assay for Inhibitors of YjeE. AID 605, 2007. tRNA threonylcarbamoyladenosine biosynthesis protein TsaE (Escherichia coli (strain …. Potency, µM. purified YjeE enzyme, qHTS inhibition assay. hit rate 0.05% among 71,000
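Fluorescence polarization of a BODIPY Texas Red–ADP probe (2 uM) bound to purified YjeE (10 uM) was read after 15 min room-temperature incubation with compounds. Loss of polarization marks inhibitors; ADP serves as titrated control.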
ERK AVP block – qHTS Assay for Inhibitors of the ERK Signaling Pathway using a Homogeneous Screening Assay; HEK293-V1b, vasopressin-stimulated pERK AlphaScreen; Potency, µM (titrated, usually from 57.5 µM), usual class: inhibitors; hit rate 0.99% among 72,000; AID 995, 2007; further: nearly all actives have a fitted effect of over 55% in size
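qHTS, compounds titrated on V1b-expressing HEK293 cells. Preincubation 30 min at 37C, vasopressin 25 nM for 5 min, lysis 10 min, bead incubation 5 hr at room temperature.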
15-hLO inh – qHTS Assay for Inhibitors of 15-hLO (15-human lipoxygenase); Polyunsaturated fatty acid lipoxygenase ALOX15 (Homo sapiens), P16050; purified 15hLO-1, xylenol orange hydroperoxide absorbance; Potency, µM (highest dose often 57.1 µM), hits mostly inhibitors; hit rate 1.4% among 74,000; AID 887, 2007; further: nearly all actives have a fitted effect of over 55% in size
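Purified human 15hLO-1 (40 nM) in 25 mM Hepes pH 7.5, 0.01% Triton X-100, preincubated 15 min RT with compound, then 50 uM arachidonic acid for 6 min. Hydroperoxide read by ferrous/xylenol orange, 30 min; 573/405 nm absorbance ratio gave progress.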
BRCT PPI green – qHTS Assay for Inhibitors of BRCT-Phosphoprotein Interaction (Green Fluorophore); Breast cancer type 1 susceptibility protein (Homo sapiens), P38398; BRCA1 BRCT-phosphopeptide binding, green fluorescence polarization; Potency, µM (series often up to 76.9 µM), hits mostly inhibitors; hit rate 0.05% among 75,000; AID 875, 2007
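Fluorescence polarization: His-tagged BRCT (~35 kDa BRCA1 C-terminus, 250 nM) bound to 100 nM fluorescein-labeled phosphorylated 10-aa BACH1 peptide, pH 7.3 phosphate buffer with DTT and Tween 20. Compounds incubated 12 min at room temperature; inhibition read as lowered polarization.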
Pol III holo inh – qHTS Assay for Inhibitors of DNA Polymerase III Holoenzyme System | reconstituted DNA polymerase III holoenzyme replication, biochemical | Potency, µM (highest dose often 57.1 µM) | hit rate 0.25% among 71,000 | AID 603, 2007
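Reconstituted *E. coli* holoenzyme (0.35 nM Pol III, 1 nM beta, 154 nM SSB, 2 nM primase) was preincubated with compound for 15 min at RT. Synthesis on 1.4 nM ssM13Gori ran 35 min, then was stopped with PicoGreen/EDTA and read as dsDNA fluorescence.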
Each line names hits and unclear results; the compound was inactive in the other large screens. The call rests on the fitted dose curve; in most records, active means well fitted curve in the direction sought with a large enough effect; inconclusive means small, poorly fitted or top-dose-only effect, or another doubt; inactive means no such curve, though single readings can be large; an effect the other way counts as inactive or inconclusive.

CCOC(=O)C1=C(C)NC(=O)NC1c1ccc(OCC(=O)OC)c(OC)c1 (centres undefined)	none
N#C/C(C(N)=O)=c1/ccc2c(c1)N1C3=C(CCCC3)CC3CCCCC31N=2 (centres undefined)	YjeE inh 40µM, ERK AVP block inconclusive
CC1(C)CC(=O)C2=C(C1)OC(N)=C(C#N)C21CCN(C(=O)OCc2ccccc2)CC1	none
FC(F)(F)c1ccccc1-c1nc(NC2CCNCC2)c2ccccc2n1	none
NC(=O)c1cccc2c3c([nH]c12)CCCC3	ERK AVP block inconclusive, 15-hLO inh 3.2µM
CN1CCN(C(=O)CCCOc2ccc(Cl)cc2Cl)CC1	none (no result: YjeE inh, ERK AVP block, Pol III holo inh)
COc1ccc(-c2nn(-c3ccccc3)cc2CO)cc1OC	none
COCCN(CCOC)c1nc(C)nc2c1nc(-c1ccccc1)n2CCN(C)C	15-hLO inh 25µM
O=C(O)c1c(Sc2ccccc2)c2cc(Cl)ccc2n1Cc1ccc(Cl)cc1	15-hLO inh 25µM (no result: YjeE inh, Pol III holo inh)
COc1ccc(C(=O)N2CCN(C(=O)c3ccco3)CC2)cc1	none
CCO[P@]1(=O)OC[C@@H]2O[C@H](n3cnc4c(N)ncnc43)[C@H](O)[C@@H]2O1	none
O=C(/C=C/c1ccc(O)cc1)c1ccccc1O	ERK AVP block 4µM, 15-hLO inh 10µM (no result: YjeE inh, Pol III holo inh)
N#CC(C#N)=c1ccc2c(c1)N1C3=C(CCCC3)CC3CCCCC31N=2 (centres undefined)	ERK AVP block 2.5µM
O=C(C1CCCN1S(=O)(=O)c1cccc2cccnc12)N1CCc2ccccc2C1 (centres undefined)	ERK AVP block inconclusive, 15-hLO inh 25µM
COc1ccccc1CCn1c(=O)c(C)nc2cncnc21	none
CCCCOc1ccc(NC2=NC3(CCCC3)N=C(N)N2)cc1	ERK AVP block inconclusive
O=C(CCCOc1ccc(Cl)cc1Cl)N1CCN(c2ccccn2)CC1	ERK AVP block 40µM
O=C(C1CCN(S(=O)(=O)c2cccc3cccnc23)CC1)N1CCCC1	none
Cc1ccc(NC(=O)Cn2cccc2)cc1C	none
O=C1C(=O)c2ccccc2C(O)=C1Cc1ccccc1	none
COc1ccc(C(=O)N2CCC[C@@]3(CCN(CC(C)C)C3)C2)cc1	none
CCOC(=O)c1cccc(NC(=O)CSc2nc3cccnc3n2C)c1	ERK AVP block 25µM
C=CCCC/C=C(/C)C(OCc1ccc(OC)cc1)C(CC/C=C(\C)C(N)=O)OC (centres undefined)	none (no result: YjeE inh, Pol III holo inh)
CCCNC(=O)OC[C@@H]1O[C@H](CCON=C(C)C)C=C[C@@H]1Oc1ccc(OC)cc1	none (no result: YjeE inh, Pol III holo inh)
COc1ccc2c3c(cccc13)NN=C2C	15-hLO inh 13µM, Pol III holo inh 32µM
COc1cccc(C2/C(=C(/O)c3ccncc3)C(=O)C(=O)N2CCCN2CCOCC2)c1OC (centres undefined)	none
O=c1cnnc(SCCc2ccccc2)[nH]1	ERK AVP block inconclusive, 15-hLO inh 4µM
COc1ccc(COC2OC[C@]3(C)[C@H]4C5=C(CN3C(=O)OC(C)(C)C)[C@H](C)C(CO)C(CO)C5CC[C@@H]24)cc1 (some centres undefined)	none (no result: 15-hLO inh)
CC1(C)[C@@H]2CC[C@@]1(CS(=O)(=O)Nc1ccccc1)C(=O)C2	none
COc1ccc(-c2csc3c2[N+]2=CCC=C2C3=O)cc1	none
CCOc1ccc(N(CC(=O)NC(C)(C)C)C(=O)c2ccco2)cc1	none
CC(C)Oc1ccccc1C1CC(=O)Nc2cc3c(cc21)OCCO3 (centres undefined)	ERK AVP block 16µM, 15-hLO inh inconclusive
CN1CCc2c(sc3c2C(=O)NC(c2ccc(-c4cccc(Cl)c4)o2)N3)C1 (centres undefined)	15-hLO inh 2.5µM
CC1=CC2=C(OC1N(C)C)c1cccc3cccc(c13)C2=O (centres undefined)	ERK AVP block inconclusive, 15-hLO inh 7.9µM, Pol III holo inh inconclusive
O=C(NC1CCCCC1)c1ccc(Cc2nc3ccccc3[nH]2)cc1	none (no result: YjeE inh, ERK AVP block, Pol III holo inh)
CN(C(=O)c1cc2nc(-c3ccco3)cc(C(F)(F)F)n2n1)C1CCCCC1	15-hLO inh 10µM (no result: YjeE inh, ERK AVP block, Pol III holo inh)
C=CCn1c(SCC(=O)N2CCOCC2)nc2sc3c(c2c1=O)CCCC3	ERK AVP block inconclusive
CN1CCN(c2ncnc3ccc(-c4cccnc4)cc23)CC1	ERK AVP block inconclusive
COc1ccc(-c2csc(N3CCN(C(=O)c4ccco4)CC3)n2)cc1	ERK AVP block 10µM, 15-hLO inh inconclusive

High-throughput results as filed in PubChem.
